Laboratory results as given in PubChem BioAssay.
For some of these results: Potency and affinity values are given separately. The source made the active and inactive calls.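 How the source made its calls, unless noted: active means calcium signal ratio cut to more than 3 SD under the fully stimulated control mean yet still positive, in both repeats and the primary screen; inactive means the rest.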

Columns and labels:
[1] = test system: TRPC4 beta (transient receptor potential cation channel C4), mouse; experiment: TRPC4 cation channel opening, retest – cell-based, Fluo4 calcium, HEK293 TRPC4beta/mu-opioid, duplicates, 10 µM, confirmation (AID 2426;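 active means fluorescence ratio normalized to control raised more than 50% in primary screen plus both repeat runs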); settings: Fluo4 calcium fluorescence, at 10 µM; active compounds read high
[2] = test system: transient receptor potential cation channel C4 beta (TRPC4), mouse; experiment: TRPC4 cation channel opening, second retest – cell-based, second round, Fluo4, HEK293 TRPC4beta/mu-opioid, 1 µM, confirmation (AID 2461;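 active means primary screen active and over 50% activation in each of two duplicate runs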); settings: Fluo4 calcium fluorescence, at 1 µM; active compounds read high
[3] = test system: TRPC4 (transient receptor potential cation channel C4 beta), mouse; experiment: potentiation of DAMGO EC20 TRPC4 response – cell-based, second round, Fluo-4, HEK293 TRPC4beta/mu-opioid, 1 µM, confirmation (AID 2554;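 active means primary screen hit whose fluorescence ratio, in both repeats, exceeds the weak agonist control mean by 3 SD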); settings: DAMGO EC20, Fluo-4 calcium flux, at 1 µM; active compounds read high
[4] = test system: TRPC4 beta (transient receptor potential cation channel C4), mouse; experiment: potentiation of DAMGO EC20 TRPC4 response – cell-based, Fluo-4, HEK293 TRPC4beta/mu-opioid, confirmation (AID 2555;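 active means primary screen hit whose calcium fluorescence ratio, in both repeats, exceeds the weak agonist control mean by 3 SD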); settings: DAMGO EC20, Fluo-4 calcium flux, at 10 µM; active compounds read high
[5] = molecular target: Short transient receptor potential channel 4 (Mus musculus) (UniProt Q9QUQ5); experiment: blockers of DAMGO-evoked TRPC4 calcium flux – cell-based, Fluo4, HEK293 TRPC4beta/mu-opioid, confirmation (AID 2636;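 active means calcium signal cut by more than 3 SD below the full-agonist control yet still positive, in both repeats and the earlier primary screen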); settings: at 10 µM; active compounds read high
Short transient receptor potential channel 4 (Mus musculus), sequence (Q9QUQ5 whole entry, looked up): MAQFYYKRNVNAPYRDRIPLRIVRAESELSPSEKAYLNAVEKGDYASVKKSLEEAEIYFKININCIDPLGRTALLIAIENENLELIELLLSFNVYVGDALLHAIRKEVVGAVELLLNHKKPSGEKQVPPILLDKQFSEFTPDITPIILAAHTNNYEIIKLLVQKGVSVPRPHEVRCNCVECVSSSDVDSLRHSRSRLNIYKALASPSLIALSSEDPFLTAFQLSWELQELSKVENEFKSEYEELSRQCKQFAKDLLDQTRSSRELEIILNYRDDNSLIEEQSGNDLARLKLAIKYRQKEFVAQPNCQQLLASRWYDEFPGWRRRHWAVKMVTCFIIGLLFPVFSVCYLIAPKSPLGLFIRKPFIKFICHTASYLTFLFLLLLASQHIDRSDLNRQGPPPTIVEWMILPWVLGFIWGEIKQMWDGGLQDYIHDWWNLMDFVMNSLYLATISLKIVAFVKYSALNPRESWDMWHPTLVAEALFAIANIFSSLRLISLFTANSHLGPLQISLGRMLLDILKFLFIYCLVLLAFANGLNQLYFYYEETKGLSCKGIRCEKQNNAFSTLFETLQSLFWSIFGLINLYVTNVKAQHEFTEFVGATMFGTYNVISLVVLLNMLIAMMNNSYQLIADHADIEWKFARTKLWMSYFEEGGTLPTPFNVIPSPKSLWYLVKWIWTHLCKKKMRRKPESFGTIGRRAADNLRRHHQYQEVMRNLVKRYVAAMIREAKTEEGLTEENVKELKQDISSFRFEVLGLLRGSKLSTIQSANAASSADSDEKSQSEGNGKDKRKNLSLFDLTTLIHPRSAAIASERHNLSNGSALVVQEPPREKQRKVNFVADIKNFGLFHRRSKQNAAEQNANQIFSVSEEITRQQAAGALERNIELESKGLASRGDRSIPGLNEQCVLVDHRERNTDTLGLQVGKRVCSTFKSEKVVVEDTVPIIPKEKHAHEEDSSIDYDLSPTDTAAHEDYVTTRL

[6] = molecular target: Short transient receptor potential channel 4 (Mus musculus) (UniProt Q9QUQ5); experiment: blockers of DAMGO-evoked TRPC4 calcium flux – cell-based, second round, Fluo4, HEK293 TRPC4beta/mu-opioid, 1 µM, confirmation (AID 2637); settings: at 1 µM; active compounds read high
[7] = molecular target: Short transient receptor potential channel 4 (Mus musculus) (UniProt Q9QUQ5); experiment: calcium entry via TRPC4 opening agents – cell-based, HEK293 TRPC4/mu-opioid, Fluo-4 calcium, dose response (AID 434937;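 active means primary screen activator hit with a dose response curve and TRPC4 channel activation at any tested dose; inactive means no activation, no dose response, or not a primary hit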)
[8] = molecular target: Short transient receptor potential channel 4 (Mus musculus) (UniProt Q9QUQ5); experiment: potentiation of DAMGO-evoked TRPC4 calcium signal – cell-based, HEK293 TRPC4/mu-opioid, Fluo-4 calcium, EC20 DAMGO, dose response (AID 434941;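 active means earlier screen potentiator hit that boosts the TRPC4 ion channel at some dose, with a dose response; inactive means no potentiation, no dose response, or not a prior hit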;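 further: calcium entry triggered by an EC20 dose of DAMGO at the co-expressed mu-opioid receptor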)
[9] = molecular target: Short transient receptor potential channel 4 (Mus musculus) (UniProt Q9QUQ5); experiment: block of DAMGO-driven TRPC4 calcium entry – cell-based, HEK293 TRPC4/mu-opioid, Fluo-4 calcium, dose response (AID 434942;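 active means primary screen inhibitor hit that blocks the TRPC4 channel at some tested dose, yielding a dose curve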)
[10] = molecular target: Short transient receptor potential channel 6 (Mus musculus) (UniProt Q61143); experiment: TRPC6 blockade by TRPC4 inhibitor hits – cell-based, HEK293, membrane potential dye, duplicate, selectivity assay for TRPC4 inhibitor project, confirmation (AID 434948;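 active means active in primary screen and both duplicates, each dropping signal beyond three positive-control SD with fluorescence still positive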); settings: HEK293 TRPC6, membrane potential dye fluorescence, at 10 µM, stimulated with maximal-effect acetylcholine; active compounds read high
Short transient receptor potential channel 6 (Mus musculus), sequence (Q61143 whole entry, looked up): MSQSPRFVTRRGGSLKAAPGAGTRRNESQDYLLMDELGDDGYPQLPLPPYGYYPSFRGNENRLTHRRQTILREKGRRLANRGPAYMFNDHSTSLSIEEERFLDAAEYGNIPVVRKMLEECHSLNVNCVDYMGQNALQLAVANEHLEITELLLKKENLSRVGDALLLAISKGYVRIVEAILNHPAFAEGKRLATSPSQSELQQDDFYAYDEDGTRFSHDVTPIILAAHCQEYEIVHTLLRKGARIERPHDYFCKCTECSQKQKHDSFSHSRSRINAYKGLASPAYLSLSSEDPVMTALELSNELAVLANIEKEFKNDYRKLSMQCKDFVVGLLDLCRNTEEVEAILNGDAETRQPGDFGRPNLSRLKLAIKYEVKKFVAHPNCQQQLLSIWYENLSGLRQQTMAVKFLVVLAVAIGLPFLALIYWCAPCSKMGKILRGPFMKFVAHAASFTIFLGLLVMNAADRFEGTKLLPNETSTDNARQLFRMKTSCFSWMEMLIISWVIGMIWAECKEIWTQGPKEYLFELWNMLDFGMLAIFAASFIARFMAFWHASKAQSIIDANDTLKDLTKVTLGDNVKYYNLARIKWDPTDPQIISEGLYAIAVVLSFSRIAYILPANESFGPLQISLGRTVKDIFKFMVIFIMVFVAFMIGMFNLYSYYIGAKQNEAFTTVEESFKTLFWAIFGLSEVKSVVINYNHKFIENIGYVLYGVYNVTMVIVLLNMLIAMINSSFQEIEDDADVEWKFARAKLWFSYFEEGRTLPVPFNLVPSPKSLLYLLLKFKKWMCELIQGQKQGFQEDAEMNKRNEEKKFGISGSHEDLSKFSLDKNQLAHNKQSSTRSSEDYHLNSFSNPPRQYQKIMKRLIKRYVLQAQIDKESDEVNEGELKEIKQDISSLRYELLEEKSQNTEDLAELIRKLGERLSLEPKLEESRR

[11] = molecular target: Short transient receptor potential channel 6 (Mus musculus) (UniProt Q61143); experiment: TRPC6 opening by TRPC4 activator hits – cell-based, HEK293, membrane potential dye, duplicate, selectivity assay for TRPC4 activator project, confirmation (AID 434950;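 active means membrane potential signal rise above negative control mean plus 3 SD in both duplicates, also active in the earlier TRPC4 screen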); settings: HEK293 TRPC6, membrane potential fluorescence, at 10 µM; activation: active compounds read high; outcome: activation
[12] = molecular target: Short transient receptor potential channel 6 (Mus musculus) (UniProt Q61143); experiment: positive modulators of mouse TRPC6 channel – HEK293 cells, membrane potential dye, duplicate, selectivity assay for TRPC4 potentiator project, confirmation (AID 434952;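 active means compound raising the membrane signal above positive-control mean plus 3 SD in both repeats, and a primary screen hit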); settings: HEK293 TRPC6, membrane potential dye fluorescence, at 10 µM, maximal acetylcholine added after compound; active compounds read high
[13] = molecular target: Short transient receptor potential channel 4 (Mus musculus) (UniProt Q9QUQ5); experiment: calcium flux activators in TRPC4/5HT1a cells, counter-screen for TRPC4 activator project, cell-based, second counter screen, HEK293 TRPC4/5HT1a, Fluo-4 (AID 434977;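 active means calcium signal rise above buffer-control mean plus 5 SD in both duplicates, and also a hit in the primary screen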); settings: Fluo-4 calcium flux, at 10 µM; active compounds read high
[14] = serotonin-gated TRPC4 signal block – cell-based, second counter screen, HEK293 TRPC4/5HT1a, Fluo-4, counter-screen for TRPC4 inhibitor project, confirmation (AID 434978;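 active means primary screen active whose calcium signal fell more than 3 SD beyond the full-serotonin control mean in both duplicate plates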;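 further: serotonin given first at submaximal then at maximal dose after compound preincubation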); settings: Fluo-4 calcium flux, at 10 µM, serotonin added to trigger calcium flux; active compounds read high
[15] = test system: TRPC4 (mouse), co-expressed with 5HT1a in HEK293; experiment: enhancement of serotonin-evoked TRPC4 response – cell-based, second counter screen, HEK293 TRPC4/5HT1a, Fluo-4, counter-screen for TRPC4 potentiator project, confirmation (AID 434979;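 active means signal rise over 3 SD above mean of control wells given weak agonist, in both repeats and first screen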); settings: Fluo-4 calcium flux, at 10 µM, serotonin added at its EC20 dose; active compounds read high
[16] = nonspecific calcium rise without TRPC4 – cell-based, HEK293 mu-opioid receptor line, counter-screen for TRPC4 activator project, confirmation (AID 449723;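 active means hit in primary screen, with calcium signal over 5 SD above buffer well mean in both duplicates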;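 further: counter screen cells carry the mu-opioid receptor alone and lack TRPC4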); settings: HEK293 mu-opioid cells, Fluo-4 calcium fluorescence, at 10 µM; active compounds read high
[17] = nonspecific potentiation of DAMGO calcium response – cell-based, HEK293 mu-opioid receptor line, counter-screen for TRPC4 allosteric potentiator project, confirmation (AID 449724;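 active means calcium signal rise more than 3 SD above the low-dose agonist control mean, in both duplicate plates and the primary screen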); settings: HEK293 mu-opioid receptor cells, Fluo-4 calcium flux, at 10 µM, compound added before EC20 DAMGO stimulus; active compounds read high

Compound	outcome [1]	outcome [2]	potentiation [3]	outcome [4]	outcome [5]	outcome [6]	outcome [7]	outcome [8]	outcome [9]	outcome [10]	outcome [11]	outcome [12]	outcome [13]	outcome [14]	potentiation [15]	outcome [16]	outcome [17]	outcome [3]	outcome [15]
O=C(NC1CCN(Cc2ccccc2)CC1)c1cccc(S(=O)(=O)Nc2cc(C(F)(F)F)ccc2Cl)c1	inactive	inactive	13% (active)	inactive	inactive	inactive	inactive	inactive	inactive	inactive	inactive	inactive	inactive	inactive	22.2% (active)	inactive	inactive		
CCC(CC)c1nnc(NC(=O)c2c(C)nn(Cc3ccccc3Cl)c2C)s1	inactive	inactive		inactive	inactive	inactive	inactive	inactive	inactive	inactive	inactive	inactive	inactive	inactive	36.2% (active)	inactive	inactive	inactive	
Cc1ccc(C)c(N2CCN(CCCNC(=O)CCn3c(=O)c4cccn4c4cccnc43)CC2)c1	inactive	inactive		inactive	inactive	inactive	inactive	inactive	inactive	inactive	inactive	inactive	inactive	inactive		inactive	inactive	inactive	inactive
COc1ccc(NS(=O)(=O)c2csc(C(N)=O)c2)cc1OC	inactive	inactive		inactive	inactive	inactive	inactive	inactive	inactive	inactive	inactive	inactive	inactive	inactive	12.9% (active)	inactive	inactive	inactive	
O=C(OCCCCN1C(=O)c2ccccc2C1=O)c1ccc(S(=O)(=O)N2CCCC2)cc1	inactive	inactive		inactive	inactive	inactive	inactive	inactive	inactive	inactive	inactive	inactive	inactive	inactive		inactive	inactive	inactive	inactive
COc1ccc(CCn2c(=S)[nH]c3cc(C(=O)N4CCOCC4)ccc3c2=O)cc1OC	inactive	inactive		inactive	inactive	inactive	inactive	inactive	inactive	inactive	inactive	inactive	inactive	inactive		inactive	inactive	inactive	inactive
Cc1ccc(Nc2ccc(S(=O)(=O)N3CCOCC3)cc2[N+](=O)[O-])cc1C	inactive	inactive		inactive	inactive	inactive	inactive	inactive	inactive	inactive	inactive	inactive	inactive	inactive		inactive	inactive	inactive	inactive
COc1ccc(NC(C)=O)cc1NC(C)C(=O)Nc1cc(C(F)(F)F)ccc1N1CCOCC1 (stereo unspecified)	inactive	inactive		inactive	inactive	inactive	inactive	inactive	inactive	inactive	inactive	inactive	inactive	inactive	14.5% (active)	inactive	inactive	inactive	
